Assay outcomes deposited in PubChem BioAssay by Paczesny and Yang Labs, IUPUI and University of Michigan.
The full list was thinned out, with hits kept by preference.
ST2 inh: IL1RL1 inhibition; Q01638; AlphaLISA ST2-Fc/biotin-IL-33 interaction, 1 h; inhibition, % for hits at 17 µM; 78,000 compounds, 2.3% hits; AID 1259354; in the data active = inhibition above about 30%
Target sequence (Q01638 whole entry, looked up): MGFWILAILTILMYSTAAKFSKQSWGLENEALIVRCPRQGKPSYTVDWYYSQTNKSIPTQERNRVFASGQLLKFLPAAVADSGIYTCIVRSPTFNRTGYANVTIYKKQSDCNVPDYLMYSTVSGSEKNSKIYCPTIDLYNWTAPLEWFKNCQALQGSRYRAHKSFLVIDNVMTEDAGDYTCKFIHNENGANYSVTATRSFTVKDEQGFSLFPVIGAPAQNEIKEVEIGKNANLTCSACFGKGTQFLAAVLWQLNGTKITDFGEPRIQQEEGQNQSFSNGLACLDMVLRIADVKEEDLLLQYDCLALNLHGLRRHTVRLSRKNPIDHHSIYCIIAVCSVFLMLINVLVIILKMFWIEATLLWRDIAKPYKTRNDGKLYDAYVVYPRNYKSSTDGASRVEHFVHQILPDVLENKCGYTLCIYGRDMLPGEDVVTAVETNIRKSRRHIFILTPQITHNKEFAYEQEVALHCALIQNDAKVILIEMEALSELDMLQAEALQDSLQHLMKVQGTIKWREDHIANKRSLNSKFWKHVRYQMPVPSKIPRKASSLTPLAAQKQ
An asterisk follows results filed as active; i = inactive.

SMILES | ST2 inh
O=C(COc1ccccc1Cl)c1ccc(F)cc1 | i
Cn1c(=O)n(C)c2cc(N=Cc3cc(Br)ccc3O)ccc21 | 31%*
O=C(CC1CCCCC1)Nc1ccc2c(c1)OCO2 | i
O=c1oc(-c2cccs2)nc2sc3c(c12)CCC3 | i
COc1ccc2cc3cc(C(=O)NCCN4CCOCC4)oc3nc2c1 | i
COc1ccc(/C=C(\C#N)c2nc3ccccc3[nH]2)c(OC)c1 | i
O=C(Nc1ccc(I)cc1Cl)c1ccc(-c2ccccc2[N+](=O)[O-])o1 | i
Cc1c(Cl)cccc1NC1=CC(=O)CC(C)(C)C1 | i
COc1ccc(C2=NN(S(=O)(=O)c3ccccc3)C(c3cccc([N+](=O)[O-])c3)C2)cc1OC (stereo not drawn) | i
COc1ccc(Cl)cc1/C=C1\C(=O)N(c2ccc(Cl)c(C(=O)O)c2)N=C1C | 74%*
Cc1c(C(=O)NC(C)C)sc2nc(-c3ccccc3)cn12 | i
O=[N+]([O-])c1ccc(N2CCN(Cc3ccc(Br)o3)CC2)cc1 | 38%*
CCNC(=O)[C@@H]1C[C@H](N)CN1C(=O)C1CCN(Cc2ccco2)CC1 | i
CCN(C)c1ccc(/C=C2/C(=O)NN(c3ccc(Cl)c(Cl)c3)C2=O)cc1 | i
COc1ccc(Cl)cc1NC(=O)CSc1n[nH]c(C)c1[N+](=O)[O-] | i
O=C(COc1ccccc1)N1CCN(c2ccc([N+](=O)[O-])c(NCCc3ccccc3)c2)CC1 | 33%*
Cc1nnc(CN(C)C(=O)CC(c2ccccc2)c2ccco2)o1 (stereo not drawn) | i
COc1ccc(C(=O)NC[C@H]2O[C@@H](CO)[C@@H](O)[C@H]2N2CCN(c3cccc(C(F)(F)F)c3)CC2)cc1 | i
CC(C)C(C(=O)Nc1cccc(C(F)(F)F)c1)N1C(=O)c2ccccc2C1=O (stereo not drawn) | i
CC(C)(C)CC(=O)Nc1ccccc1[N+](=O)[O-] | i
COc1ccc(N2C(=O)c3ccc(Oc4cccc(N)c4)cc3C2=O)cc1 | i
N#CC1=C(N)n2c(s/c(=C\c3ccco3)c2=O)=C(C#N)C1c1ccco1 (stereo not drawn) | 37%*
O=C(NCc1ccccn1)C1CC(=O)N(CCc2ccccc2)C1 (stereo not drawn) | i
CCOc1ccc(CCN2C(=O)CCC2(C)C(=O)NC2CCCC2)cc1OCC (stereo not drawn) | i
CC1=C(C(=O)OC2CCCCC2)C(c2ccc(Cl)cc2Cl)n2ncnc2N1 (stereo not drawn) | i
SMILES | ST2 inh
COc1ccc(N2CCN(C(=O)c3sc4nc(C)nc(N5CCOCC5)c4c3C)CC2)cc1 | i
C=CCN(CC=C)C(=O)CN1CC=C(n2c(=O)[nH]c3ccccc32)CC1 | 31%*
C=CCN1CC(C(=O)N2CCc3c(cc(-c4cccc5nc(C)ccc45)c(=O)n3CC3CC3)C2)CC1=O (stereo not drawn) | i
CC(NC(=O)Cc1ccc(F)cc1)C(c1cccs1)N1CCOCC1 (stereo not drawn) | i
O=C(O)c1cccc(NC(=O)c2cccc(Br)c2)c1 | i
COc1cc(C=O)ccc1OC(=O)N1CCOCC1 | i
CC(C)c1nccn1CCCNC(=O)c1ccc(N2CCNC(=O)CC2)nc1 | i
COc1ccc(-c2nc3s/c(=C\c4cc(C)c(O)c(C)c4)c(=O)n3n2)cc1 | 36%*
CCOC(=O)N1CCC(N(C)Cc2sccc2C)CC1 | i
Cc1ccc(CNS(=O)(=O)NCc2ccccc2)c(F)c1F | i
Cc1cccc(N=C2c3ccccc3-c3ncccc32)c1 | 41%*
Clc1ccc2c(c1)C1CC(c3ccccc3)=NN1CO2 (stereo not drawn) | i
CN1CCc2cc(O)c(O)cc2C(c2ccccc2)C1 (stereo not drawn) | i
Fc1ccccc1CN1CCN(c2ccccn2)CC1 | i
O=C(O)c1cc(-c2ccc(Br)cc2)nc2ccc(Cl)cc12 | i
CCCSC1=C(C#N)C(c2ccccc2OC)CC(=O)N1 (stereo not drawn) | i
N#Cc1ccc(N=c2oc3ccccc3cc2C(=O)Nc2ccccc2)cc1 | 33%*
CCN1CCN(C(=O)CCC2CCN(CC3=CC[C@H]4C[C@@H]3C4(C)C)CC2)CC1 | i
O=C(C1CC1)N(c1ccc(Br)cc1)C1C=CS(=O)(=O)C1 (stereo not drawn) | i
CCN(CC)C(=O)[C@@H](C)[C@@H]1CC[C@@]2(C)CC[C@H](NC(=O)c3cnccn3)[C@@H](C)[C@@H]2[C@H]1O | i
CCOc1ccc(C(=O)Nc2ccc(C)c(OCc3cc(=O)n4cccc(C)c4n3)c2)cc1 | i
Cc1nc2c(C(=O)N3CCOC(CCCc4ccccc4)C3)cccc2[nH]1 (stereo not drawn) | i
COc1ccc(C2C(C#N)=C(N)OC3=C2C(=O)CC(C)(C)C3)cc1COc1ccc(Cl)cc1 (stereo not drawn) | i
COc1cccc(-c2cc(C(F)(F)F)nc(N3CCCC3)n2)c1 | i
CC(=O)N1CCN(C2CC(=O)N(c3ccccc3)C2=O)CC1 (stereo not drawn) | i
SMILES | ST2 inh
Cc1cc(-n2cccn2)ccc1CN1CCN(c2cc(=O)[nH]c(N)n2)CC1 | 40%*
O=C1C(=C(O)c2ccccc2)NS(=O)(=O)c2ccccc21 | i
O=C(Nn1cnnc1)c1ccccc1Cl | 56%*
CN(C)C(=NS(=O)(=O)c1ccc(Br)cc1)c1ccccc1 | i
COC(=O)c1cc(NC(=O)c2ccc(Br)o2)cc(C(=O)OC)c1 | i
Cc1ccc(CNC(=O)C2C3C=CC4(CN(Cc5ccccc5Cl)C(=O)C24)O3)cc1 (stereo not drawn) | i
CC1(C)CC(=O)C=C(/C=C/c2ccc(N3N=N3)cc2)C1 | 40%*
CC(C)c1noc([C@@H]2Cc3nc[nH]c3CN2Cc2cccc(OC(F)(F)F)c2)n1 | i
O=C(CCCOc1ccccc1)N1CCN(c2ccc([N+](=O)[O-])cc2)CC1 | i
CC1CN(C(=O)Cn2cnc3c2c(=O)n(C)c(=O)n3C)CC(C)O1 (stereo not drawn) | 95%*
Cc1cccc(NC(=O)C2CCN(c3ccc(-c4cccs4)nn3)CC2)c1 | i
Clc1ccccc1-c1nc(-c2ccccc2)no1 | i
Cc1sc2ncnc(SC(C)C(=O)O)c2c1C (stereo not drawn) | i
CCN(CC)CCN1C(=O)C(O)=C(C(=O)c2cccs2)C1c1ccccc1F (stereo not drawn) | i
CCOC(=O)C1(Cc2ccc(Cl)cc2)CCN(C(=O)c2cn3c(C)cccc3n2)CC1 | i
COc1ccc2nc(N3CCCCC3)sc2c1 | i
Cc1noc(C)c1CCC(=O)N1CCCC2(CC1)CN(C)C(=O)O2 (stereo not drawn) | i
N#C/C(=C\c1ccc(O)c(O)c1)C(=O)Nc1ccccc1 | i
CCC1Oc2ccccc2N(CC(=O)NCCCN(CC)CC)C1=O (stereo not drawn) | i
O=[N+]([O-])c1ccc(S(=O)(=O)N2CCN(c3ccc(Cl)cc3)CC2)cc1 | 33%*
O=C(c1nc(N2CCCC2)nc2c1CCCC2)N1CCN(Cc2ccc3c(c2)OCO3)CC1 | 32%*
Clc1ccccc1CN1CCc2c([nH]c3ccccc23)C1 | i
CC(C)c1ccc(NC(=O)O[C@@H]2CO[C@H]3[C@@H]2OC[C@@H]3NC(=O)Nc2cccc(C#N)c2)cc1 | i
CC1CC(=O)Nc2cc([N+](=O)[O-])ccc2N1 (stereo not drawn) | i
COCCN[C@H]1[C@@H]2OC[C@@H](O2)[C@@H](NCc2ccc(-c3ccccc3)cc2)[C@@H]1O | 36%*
SMILES | ST2 inh
COc1ccc(NC(=O)Cc2ccc(Br)cc2)cc1 | i
CC1(O)N(CCN)C(=O)OC12CCCCC2 (stereo not drawn) | i
O=C(c1ccccc1Cl)N1CCN(c2ccccc2)CC1 | i
COc1c(F)cc(CN2CCC(n3cc(CO)nn3)CC2)cc1F | i
O=C(Nc1ccc(N2CCCC2)cc1)c1ccccc1F | 68%*
CC(C)(C)c1cc(CNC(=O)c2cccc(OC3CCN(C(=O)C4CC4)CC3)c2)[nH]n1 | i
CCOc1ccc(C2C(C#N)=C(SCc3ccccc3)NC(=O)C2C(=O)OC)cc1 (stereo not drawn) | i
CCCOC(=O)C1=C(C)NC2=C(C(=O)C(C(=O)OC)C(C)C2)C1c1cccc(Br)c1 (stereo not drawn) | i
Fc1ccc(-c2n[nH]c3c2CN(CCCc2cccnc2)CC3)cc1F | i
